Experimental findings from PubChem BioAssay AID463193 (University of Pittsburgh Molecular Library Screening Center, 2010) are described below.

Structures are written as SMILES. In all, about 190,000 compounds went through this assay and about 1,900 (1%) were called active.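 Rule for the calls: active = percentage of spot-positive cells more than 3 SD above its plate mean, without a fluorescence outlier flag or 80% toxicity; inconclusive = no clear call, values can overlap the other calls; inactive = the rest.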 The full list was thinned out, with actives kept by preference.

A short description of the experiment: GFP-LC3 puncta formation changes – imaging, high-content, MEF GFP-LC3, primary screen (AID 463193).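 For % cells with GFP-LC3 spots: spot-positive cell cutoff set from DMSO-treated cells.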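 For toxicity: cell loss after 18 h compound exposure.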 The following applies: autophagy, at 10 µM; % cells with GFP-LC3 spots: stronger effect = higher value; toxicity: measured here: cell loss, nuclei count.
Take `Cc1ccc(CC(=O)Nc2cccc(C#N)c2)cc1`: the % cells with GFP-LC3 spots was 1.19% (inactive) and the toxicity was -8.28%.
The like results for `CC(=O)c1ccc(Oc2cc(C)nc(-n3nc(C)cc3C)n2)cc1` were, in that order, 22.7% (active) and 52.9%.
Regarding `CN(c1ccccc1)S(=O)(=O)c1ccc(Cl)c(C(=O)OCC(=O)N2CCOCC2)c1`, the % cells with GFP-LC3 spots was 0.158% (inactive) and the toxicity is 2.3%.
Regarding `Cc1ccc(C(=O)/C=C/Nc2ccc(S(=O)(=O)Nc3onc(C)c3C)cc2)cc1`, the % cells with GFP-LC3 spots is 2.91% (inactive) and the toxicity was 14.6%.
The like results for `CC1c2nc3ccccc3n2C(CC(=O)NCCCN2CCOCC2)C(=O)N1Cc1ccccc1` (centres undefined) were, in that order, 6.3% (inactive) and -3.99%.
Consider `O=C(NCCOc1ccccc1F)Nc1ccc(Br)cc1`, for which the % cells with GFP-LC3 spots is 8.91% (inactive) and the toxicity worked out at 10.2%.
With `O=C(Cc1c(F)cccc1Cl)Nc1ccc(-n2cnnn2)cc1`, the % cells with GFP-LC3 spots is 1.73% (inactive) and the toxicity is 5.48%.
In the same order, the values of `CC(C)(C)NC(=O)NC(=O)CN1CCC(Cc2ccccc2)CC1` are 8.11% (active) and 52.4%.
In the same order, the values of `COc1ccc(N2CCN(c3ccc([N+](=O)[O-])cc3Cl)CC2)cc1` are 3.9% (inactive) and 14.4%.
In the same order, the values of `CC(=O)N/C(=C/c1ccc(Cl)cc1)C(=O)NCCc1c[nH]c2ccccc12` are 1.94% (inactive) and -16.7%.
With `CCOc1ccc2c(c1)cc(CN(C(=O)CC)C1CCCCC1)c1nnnn12`, the % cells with GFP-LC3 spots was 5.66% (inactive) and the toxicity was 13.7%.
The like results for `COc1ccc(N2CCN(C(=O)CNS(=O)(=O)c3ccc(C)c(C)c3)CC2)cc1` were, in that order, 0.151% (inactive) and -10.1%.
The like results for `Cc1ccc(S(=O)(=O)C(C#N)c2nc3ccccc3nc2N2CCCC2)cc1C` (centres undefined) were, in that order, 8.97% (inactive) and -8.37%.
In the same order, the values of `Cc1cccc(Cn2cnc3c(N)c(C)c(C)cc32)c1` are 1.71% (inactive) and 1.99%.
As to `O=C(NNC(=O)c1cc2c(s1)CCCC2)c1ccccc1`, the % cells with GFP-LC3 spots is 9.94% (inactive) and the toxicity was -13.8%.
The like results for `O=C(CSc1ncnc2c1nnn2Cc1ccc(F)cc1)NC1CCCC1` were, in that order, 19.5% (inactive) and 3.4%.
For `C=CCNC(=O)CCCC(=O)NCC=C`, the % cells with GFP-LC3 spots is 17.9% (active) and the toxicity is 1.29%.
Turning to `CCN(CC)C(=O)CSc1nnc(C2CCCCC2)o1`, the % cells with GFP-LC3 spots is 4.79% (inactive) and the toxicity was found to be -0.426%.
In the same order, the values of `COc1ccc(OC)c(NC(=O)Cn2c(=O)oc3ccccc32)c1` are 18.4% (active) and 3.57%.
With `COc1ccc(C2CC(c3ccc(Cl)cc3Cl)Nc3nc(N)nn32)cc1OC` (centres undefined), the % cells with GFP-LC3 spots is 14.3% (active) and the toxicity is 1.79%.
As to `COc1ccc2c(c1)CCc1c(C(=O)Nc3c(C)n(C)n(-c4ccccc4)c3=O)noc1-2`, the % cells with GFP-LC3 spots is 10.1% (inactive) and the toxicity worked out at 17.1%.
In the same order, the values of `Cc1ccc(C(=O)NCC2CCCO2)o1` (centres undefined) are 12.6% (inactive) and -1.73%.
In the same order, the values of `Cc1nc(Nc2ccc3c(c2)OCCO3)c2nnn(Cc3ccccc3Cl)c2n1` are 8.6% (inactive) and 4.03%.
In the same order, the values of `CCc1nnc(NS(=O)(=O)c2ccc(NC(=S)NC(=O)/C=C/c3cccs3)cc2)s1` are 5.75% (active) and 7.01%.
As for `CCO[C@@H]1OC(C(N)=O)=C[C@H](c2ccc(Br)cc2)[C@H]1CCCO`, the % cells with GFP-LC3 spots is 18.2% (inactive) and the toxicity amounted to 10.9%.
On to `O=C(N/N=C/c1ccc(Br)o1)c1cncc(Br)c1`, for which the % cells with GFP-LC3 spots is 33.5% (inactive) and the toxicity stood at -0.407%.
On to `COc1ccc(C(=O)NNc2cc(C)nc(NNC(=O)c3ccc(OC)cc3)n2)cc1`, for which the % cells with GFP-LC3 spots is 0% (inactive) and the toxicity came to -3.42%.
In the same order, the values of `CCc1nn(-c2cc(Oc3cccc4ccccc34)nc(-c3ccccc3)n2)c(N)c1C#N` are 19.2% (active) and -18%.
In the same order, the values of `CCC(C)NC(=O)/C=C/c1ccc(S(=O)(=O)NCc2ccco2)cc1` (centres undefined) are 13.9% (inactive) and -4.92%.
In the same order, the values of `CCOC(=O)c1c(NC(=O)Cn2nc(C(F)(F)F)cc2C)sc2c1CCC2` are 7.63% (inactive) and 0.444%.
As for `CCOC(=O)c1c(NC(=O)C(C)Sc2c[nH]c3ccccc23)sc2c1CCC2` (centres undefined), the % cells with GFP-LC3 spots was 5.48% (inactive) and the toxicity was 2.6%.
As for `C=C1c2cc(CC)ccc2NC(=O)N1c1ccc(C)cc1`, the % cells with GFP-LC3 spots is 1.08% (inactive) and the toxicity worked out at -2.35%.
For the compound `Cc1ccc2nc(-c3ccccn3)cc(C(=O)Nc3ccc4c(c3)OCO4)c2c1`, the % cells with GFP-LC3 spots was 4.19% (inactive) and the toxicity came to 13.2%.
For `CCCOC(=O)c1[nH]c2c(c1C)C(=O)CC(c1cccs1)C2` (centres undefined), the % cells with GFP-LC3 spots is 19% (active) and the toxicity turned out to be 63%.
In the same order, the values of `Cc1c(Br)c([N+](=O)[O-])nn1CC(=O)N1CCN(Cc2ccccc2)CC1` are 3.58% (inactive) and 7.29%.
The like results for `CCCc1[nH]nc2c1C(c1c(C)nn(-c3ccccc3)c1Cl)C(C#N)=C(N)O2` (centres undefined) were, in that order, 16.1% (inactive) and 24.7%.
Regarding `CSc1ncnc2sc(C)c(C)c12`, the % cells with GFP-LC3 spots was 10.2% (inactive) and the toxicity came to 24.5%.
In the same order, the values of `C/C(=N\NC(=O)c1ccc(NS(=O)(=O)c2cccs2)cc1)c1ccc2ccccc2c1` are 20.7% (inactive) and -14.3%.
Take `COc1cccc(CN(C)CC(=O)Nc2sc3c(c2C#N)CCC3)c1`: the % cells with GFP-LC3 spots was 6.72% (inactive) and the toxicity came to -31.4%.
For `CCOc1cc(NC(=O)c2cnccn2)c(OCC)cc1NC(=O)c1ccc(C)cc1`, the % cells with GFP-LC3 spots was 16.1% (active) and the toxicity is -0.236%.
Turning to `O=C(CS(=O)(=O)c1ccccc1)Nc1ccc(S(=O)(=O)Nc2ccccn2)cc1`, the % cells with GFP-LC3 spots is 0.85% (inactive) and the toxicity came out at 0.1%.
Turning to `S=C(NCc1cccnc1)Nc1ccc(Cl)cc1Cl`, the % cells with GFP-LC3 spots was 1.61% (inactive) and the toxicity was 10%.
The like results for `CS(=O)(=O)N(CC(=O)N/N=C/c1ccccn1)c1ccc(Oc2ccccc2)cc1` were, in that order, 19.6% (inactive) and 9.84%.
In the case of `Cc1ccc(Nc2nc(CSc3nnnn3-c3ccccc3)cc(=O)[nH]2)cc1`, the % cells with GFP-LC3 spots is 3.58% (inactive) and the toxicity is 2.22%.
For the compound `COC(=O)c1ccc(C(=O)OC)c(NC(=S)N2CCN(c3cc(Cl)ccc3C)CC2)c1`, the % cells with GFP-LC3 spots is 12.5% (inactive) and the toxicity was 21.9%.
The like results for `O=C1CCC(=O)N1c1ccc(NCCc2ccccc2F)c([N+](=O)[O-])c1` were, in that order, 1.23% (inactive) and 31.5%.
In the same order, the values of `CCc1nnc(NS(=O)(=O)c2ccc(NC(=S)NC(=O)c3cccs3)cc2)s1` are 5.87% (inactive) and -9.89%.
On to `CCSc1nc(C)nc2c1oc1ccccc12`, for which the % cells with GFP-LC3 spots is 7.02% (inactive) and the toxicity was 8.62%.
As to `CCCc1[nH]nc2c1C(c1ccc(Br)s1)C(C#N)=C(N)O2` (centres undefined), the % cells with GFP-LC3 spots is 13.3% (active) and the toxicity is 8.15%.
In the same order, the values of `CSc1nc(N)c(C#N)c(-c2ccccc2Cl)c1C#N` are 1.32% (inactive) and 7.01%.
For the compound `COc1ccc(N2CCN(c3ccc([N+](=O)[O-])nc3)CC2)cc1`, the % cells with GFP-LC3 spots was 7.77% (inactive) and the toxicity was 4.08%.
In the same order, the values of `Cc1ccc(-n2c(O)c(C=Nc3ccc(S(=O)(=O)Nc4ncccn4)cc3)c3ccccc3c2=O)cc1C` are 3.56% (inactive) and -8.78%.
